About 83,000 compounds went through this panel and 20% of them were active in at least one assay; those are over-represented in the sample as a whole.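 Method: cells in 96-well plates; compound added at one concentration; 48 h incubation; percent growth measured; values under 10 scored active.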 A number with no mark means an inactive call. Active and inactive are the calls of the source.
What was measured:
Experiment in all cases: NCI-60 one-dose screen, 48 h (100 = growth as untreated, 0 = no growth, -100 = all killed)
Conditions in all cases: 10 µM unless noted
[1] = tested on: T-47D breast
[2] = tested on: BT-549 breast
[3] = tested on: MDA-MB-435 melanoma
[4] = tested on: SW-620 colon
[5] = tested on: MCF7 breast
[6] = tested on: HCT-116 colon
[7] = tested on: HCC-2998 colon
[8] = tested on: KM12 colon

Row | SMILES | growth [1] | growth [2] | growth [3] | growth [4] | growth [5] | growth [6] | growth [7] | growth [8]
1 | CCNCCNc1cc(-c2ccc(C#N)cc2)c(C#N)c2nc3ccccc3n12 | 37.5% | 40.4% | 13.9% | -30.2% (active) | 57.8% | -27.2% (active) | 41% | 29%
2 | NC(=S)c1csc(CCNC(=O)c2ccccc2)n1 | 103% | 96.5% | 110% | 105% | 90.7% | 97.6% | 103% | 109%
3 | C[C@@H]1C(=O)N(C[C@H](Cc2ccccc2)N(Cc2ccccc2)Cc2ccccc2)[C@]1(Cc1ccccc1)C(=O)OC(C)(C)C | 47.4% | 85.7% | 76.5% | 63.7% | 50.6% | 40.6% | 84.5% | 62.4%
4 | N=C(N)c1ccc(-c2ccc(-c3ccc(Cl)c(Cl)c3)o2)cc1 | 64.3% | 90% | -42.1% (active) | -73.6% (active) | -68.9% (active) | -83% (active) | -75.7% (active) | -84.2% (active)
5 | COc1ccc(N(C)c2nc(Cl)nc3cnn(C)c23)cc1 | 43.5% | -13.9% (active) | -22.8% (active) | 27.8% | 15.4% | -18.4% (active) | 17.6% | 6.55% (active)
6 | Cc1nc(Nc2ccc(NC(=S)Nc3ccccc3)cc2)c2ccccc2n1 | 87.6% | 113% | 112% | 106% | 77.4% | 101% | 104% | 104%
7 | C[C@@H]1C(=O)N(C[C@@H](Cc2ccccc2)NC(=O)OCc2ccccc2)[C@]1(Cc1ccccc1)C(=O)OCc1ccccc1 | 22.3% | 61.3% | 48.3% | 40.9% | 27% | 34.4% | 72.8% | 26%
8 | N#C/C(=C\c1ccc(Br)cc1)n1nnc2ccccc21 | 24% | -1.46% (active) | -38.4% (active) | -19.9% (active) | 14.2% | -44.2% (active) | -30.8% (active) | 1.67% (active)
9 | COc1cc(C2CC(c3ccc(Nc4nc(Nc5ccc(F)cc5)nc(Nc5ccc(Cl)cc5)n4)cc3)=NN2C(C)=O)cc(OC)c1OC (stereo not given) | 19% | 13.4% | 95.7% | 87% | 46.6% | 55.1% | 89.3% | 71.2%
10 | CNC(=O)c1cc(Oc2ccc3nc(NC(=O)Nc4cc(C(F)(F)F)cc(C(F)(F)F)c4)sc3c2)ccn1 | -39.6% (active) | -46.9% (active) | -13.6% (active) | -36.1% (active) | 0.0531% (active) | -56.1% (active) | 5.71% (active) | -14.7% (active)
11 | CN(C)c1ccc2cc(-c3ccccc3F)c(N)nc2c1 | 27.1% | 25.5% | -9.25% (active) | 30% | 27% | 22.4% | 54.3% | 26%
12 | O=C(/C=C/C12c3ccccc3C(c3ccccc31)C1C(=O)N(c3ccc(Cl)cc3)C(=O)C12)c1ccccn1 (stereo not given) | -3.33% (active) | -49.6% (active) | -29.1% (active) | -12.4% (active) | 2.48% (active) | -69.2% (active) | -87.4% (active) | -60.8% (active)
13 | CC(C)c1ccc(NC(=O)Cc2ccc(Nc3ncnc4cc(-c5cnn(CCN(C)C)c5)ccc34)cc2)cc1 | -37.1% [30 µM] (active) | -15.3% [30 µM] (active) | -85.4% [30 µM] (active) | -82.6% [30 µM] (active) | -49.1% [30 µM] (active) | -19.7% [30 µM] (active) | -79.6% [30 µM] (active) | -86.4% [30 µM] (active)
14 | CCCCOC(=O)c1ccc(NC(=O)C(C)N2CCOCC2)cc1 (stereo not given) | 107% | 86.6% | 113% | 101% | 106% | 77.6% | 102% | 109%
15 | CNC(=O)NCC1OC(n2cnc3c(NC(=O)Nc4ccccc4)ncnc32)C2OC(C)(C)OC12 (stereo not given) | 74.7% | 71.7% | 101% | 91.1% | 85.4% | 81.1% | 95.5% | 89.9%
16 | Cc1nc(Nc2cccc(NC(=O)Nc3ccc(Cl)cc3)c2)c2ccccc2n1 | 71.2% | 101% | 79.3% | 46.7% | 78.1% | 67.1% | 106% | 69.7%
17 | Cn1cc(-c2ccc3ncc(-c4ccc(CC(=O)Nc5cc(C(C)(C)C)nn5C)cc4)cc3c2)cn1 | -3.95% [30 µM] (active) | -2.02% [30 µM] (active) | 2.73% [30 µM] (active) | 22.2% [30 µM] | 2.17% [30 µM] (active) | 20.4% [30 µM] | 29.6% [30 µM] | -40.1% [30 µM] (active)
18 | CCCCCCNC(=O)c1cc(NCc2cc(O)ccc2O)ccc1O | 21.3% | 22.4% | 71.5% | 76.8% | 54.9% | 75% | 105% | 69.1%
19 | CCN(CC)CCOC(=O)Nc1ccccc1Cl | 98.6% | 81.3% | 108% | 101% | 101% | 72.7% | 101% | 103%
20 | COc1cc(CNC(=O)/C=C/C=C/c2ccc3c(c2)OCO3)ccc1OCc1cn(-c2ccc(Cl)c(Cl)c2)nn1 | -4.43% (active) | -8.89% (active) | -18.3% (active) | -33.4% (active) | -46.2% (active) | -30.6% (active) | 51.1% | 1.12% (active)
21 | C=CCO[C@H]1CO[C@H]2[C@@H]1OC[C@@H]2Oc1ccc(Nc2ccnc(Nc3ccc(O[C@H]4CO[C@H]5[C@@H]4OC[C@@H]5OCC=C)c(Cl)c3)n2)cc1Cl | -39.7% (active) | 32.7% | -88.4% (active) | -58.9% (active) | -71.1% (active) | -29.7% (active) | -93.3% (active) | -72.1% (active)
22 | CCOC(=O)C1=C(C)NC(SCc2nnc(-c3ccc(Cl)cc3)o2)=NC1c1ccc(Cl)cc1Cl (stereo not given) | 47.4% | 89.7% | 69% | 66.2% | 32% | 28.8% | 84.5% | 63.4%
23 | COc1cc(-c2ccc(N=Nc3c(O)c(C(=O)Nc4ccccc4OC)cc4ccccc34)c(OC)c2)ccc1N=Nc1c(O)c(C(=O)Nc2ccccc2OC)cc2ccccc12 | 103% | 90.2% | 99.9% | 91.8% | 91.1% | 81.8% | 97.7% | 94.8%
24 | COc1ccc(-c2cc(-c3cc(OC)ccc3OC)[nH]c(=O)c2C#N)cc1 | 63.8% | 48.7% | 1.49% (active) | 26.7% | 59.5% | 29.9% | 75.9% | 51.4%
25 | COc1cc(C(=O)/C=C/c2c(C(F)(F)F)nc3ccccn23)cc(OC)c1OC | 8.03% (active) | 10.4% | -10.2% (active) | -29.6% (active) | -44.7% (active) | -84.3% (active) | -97.2% (active) | -82.7% (active)
26 | O=C(/C=C/C12c3ccccc3C(c3ccccc31)C1C(=O)N(c3ccccc3)C(=O)C12)c1ccccc1 (stereo not given) | 40.7% | -2.69% (active) | -1.64% (active) | 1.65% (active) | 14.7% | -57.7% (active) | -65% (active) | -41.3% (active)
27 | Clc1ccc(-c2nc(NCCc3ccccc3)nc3c(NCCc4ccccc4)cnn23)cc1 | 63.3% | 63.6% | 42.6% | 33.5% | 31.1% | 28.6% | 72.4% | 70%
28 | N#Cc1c(N)n2c(nc1=Nc1ccc([N+](=O)[O-])cc1)sc1cc(Cl)ccc12 | 78.2% | 116% | 97.9% | 96.4% | 77.6% | 94.3% | 144% | 97.2%
29 | COc1ccc(-c2nnc(SCC(=O)NC3=NN=C(c4ccccc4)CS3)o2)cc1 | 78.4% | 104% | 97.1% | 98.3% | 102% | 94.2% | 105% | 102%
30 | CCNCCNc1cc(-c2ccc(C(F)(F)F)cc2)c(C#N)c2nc3cc(Cl)c(Cl)cc3n12 | -53.2% (active) | -2.28% (active) | -92.6% (active) | -81.8% (active) | -70.6% (active) | -88.3% (active) | -88.9% (active) | -77.7% (active)
